HT1080NT lethal = kills 2HG-producing HT-1080-NT fibrosarcoma cells. HT-1080-NT fibrosarcoma viability, CellTiter-Glo ATP luminescence, 48 h. Potency, µM (doses to about 46.1 µM), for the others: at the top dose activity, negative = less viability, most hits filed as cytotoxic. 1.6% of 360,000 active;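 also: NT is the 2HG producing partner of a matched IDH1 knockdown line; 0% = DMSO-treated cells and -100% = media-only wells without cells; nearly all actives have a fitted effect of over 55% in size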
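Read-out is CellTiter-Glo luminescence after 10 minutes at room temperature, following 48 hours' compound treatment of HT-1080-NT cells (750 cells/well, RPMI, 5% FBS, 37 degrees C).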
KB-3-1 cytotox = KB-3-1 parental cell cytotoxicity. 1.4% of 400,000 active. Potency, µM (highest dose often 46.1 µM), actives largely listed as cytotoxic. AID 1347075. KB-3-1 viability, CellTiter-Glo ATP luminescence, 72 h; also: % is scaled to controls: 0 for no effect and ±100 for the full control effect; nearly all actives have a fitted effect of over 60% in size
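Here the drug-naive KB-3-1 line serves as comparator for MDR sub-line selectivity; cells received compound titrations, 72 h at 37 °C, then CellTiter-Glo readout.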
KB-V1 cytotox = kills drug-selected multidrug resistant KB-V1 cells; KB-V1 MDR cells viability, CellTiter-Glo, 72 h; Potency, µM (doses to about 46.1 µM), usual class: cytotoxic; 3.4% of 400,000 active; also: % is scaled to controls: 0 for no effect and ±100 for the full control effect; nearly all actives have a fitted effect of over 60% in size
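In this primary screen, KB-V1 cells overexpressing P-gp are incubated with library compounds (lowest to highest concentration) for 72 h at 37 degrees C before a luminescent ATP viability read.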
SW480 rerep = inducers of DNA re-replication in SW480 colon cancer cells | Potency, µM (doses to about 46.1 µM), inactives show at the top dose re-replication activation, hits mostly activators | 1.8% of 340,000 active | AID 624297 | SW480 DNA re-replication, Hoechst DNA content imaging, 48 h; also: % of control where 0% means no effect; nearly all actives have a fitted effect of over 55% in size
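Cells (250 per well) received 23 nL compound or DMSO by pin tool and were kept 48 hr at 37 C, 5% CO2. Nuclei were then stained with Hoechst for 40 min and scanned for DNA content.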
HT1080 IDH1KD tx = toxicity to HT-1080 IDH1 knockdown cells (counter line) | 2% of 360,000 active | HT-1080 IDH1 knockdown viability, ATP luminescence, 48 h | AID 686971 | Potency, µM (highest dose often 46.1 µM), inactives show at the highest dose activity, negative = toxicity, usual class: cytotoxic;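 also: 0% = DMSO wells and -100% = cell-free medium wells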
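% activity derives from luminescence (CellTiter-Glo), normalised to DMSO and no-cell wells. HT-1080-IDH1KD cells, 750/well, had 48 h compound exposure at 37 °C.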
MCF10A rereplic = DNA re-replication induction in MCF 10a cells; MCF 10A DNA re-replication, Hoechst nuclear intensity, 48 h; Potency, µM (series often up to 46.1 µM), for inactives: top-dose activity, positive = re-replication, hits mostly activators; 2.9% of 350,000 active; also: % of control where 0% means no effect; nearly all actives have a fitted effect of over 50% in size
Active calls of the source: *; i = inactive; ? = inconclusive; / = no result given; [ ] = another dose, or the depositor's remark. Hits are enriched below; roughly 7.9% of the tested compounds scored in any of these assays. Calls follow the shape of the dose curve; as a rule, active = well fitted curve in the direction sought with a large enough effect; inconclusive = small, poorly fitted or top-dose-only effect, or another doubt; inactive = no such curve, though single readings can be large; an effect the other way counts as inactive or inconclusive. Potency is read from the fitted curve at half-maximal effect.

SMILES | HT1080NT lethal | KB-3-1 cytotox | KB-V1 cytotox | SW480 rerep | HT1080 IDH1KD tx | MCF10A rereplic
COc1ccc(O)c(-c2nc(N)nc(N)n2)c1 | -13% | ? | i | ? | -10% | 7.3µM*
COc1cccc(-c2cc(C(F)(F)F)n3ncc(C(=O)OC(C)C)c3n2)c1 | / | i | i | / | / | /
Cc1cccc(N2CCN(C(c3ccccc3)c3nnnn3C(C)(C)C)CC2)c1C (stereo unspecified) | 7% | ? | 9.2µM* | ? | 2% | 18%
Cc1cccc2cc(CN(Cc3ccccc3)C(=O)c3cccc(F)c3)c(Cl)nc12 | -26% | i | 18µM* | 3.7µM* | -2% | ?
CCOc1ccc(CCNC(=O)CSc2nnnn2-c2ccc(C)cc2C)cc1OCC | / | i | ? | / | / | /
Cc1c(C(=O)N2CCOCC2)sc2nc(-c3ccccc3)cn12 | 8% | i | 23µM* | -9% | 5% | -12%
Cc1cc(C)cc(OCC(=O)N2N=C(C(F)(F)F)CC2(O)C(C)(C)C)c1 (stereo unspecified) | 18µM* | ? | ? | 5% | 16µM* | ?
CCOc1cccc(C2C(C(=O)c3ccc(C)o3)=C(O)C(=O)N2c2nnc(C)s2)c1 (stereo unspecified) | 16% | i | i | -1% | 10% | 14%
CCc1ccc(NC(=O)CSc2nnc(-c3cnccn3)n2C)cc1 | 2% | i | i | 8% | 0% | 3%
COc1ccccc1-c1cnc(C(O)c2ccc(C(C)(C)C)cc2)[nH]1 (stereo unspecified) | -7% | ? | 21µM* | / | ? | /
O=C(Nc1nnc(-c2ccc(F)cc2)o1)c1cc(Cl)sc1Cl | 1% | ? | i | 29% | -13% | 1µM*
COc1ccc(OC)c(NC(=O)CSc2nc3ccccc3cc2Cc2ccccc2)c1 | -6% | i | i | 30% | 15%[9.24 µM] | 15µM*
C=C(C)c1cccc(C(C)(C)NC(=O)Nc2ccccc2OCC)c1 | -8% | i | i | 0% | -16% | ?
O=C(C[C@@H]1CC[C@H](NS(=O)(=O)c2ccccc2F)[C@@H](CO)O1)NCCCN1CCOCC1 | 23% | i | i | / | 27% | /
CC(=O)Nc1ccc(SCC(=O)c2cc(C)n(-c3ccccc3F)c2C)cc1 | -9% | ? | ? | 15% | -10% | 23µM*
c1ccc(-c2cn(-c3ccccc3)c3ncnc(N4CCCCC4)c23)cc1 | ? | i | i | 22% | ? | 16µM*
CCOc1ccccc1NC(=O)N1CCN(C)c2ncccc21 | / | i | i | / | / | /
Cc1cc2c(C)cc(=O)[nH]c2cc1NC(=O)CCl | ? | ? | ? | 21µM* | ? | 12µM*
O=C(C=Cc1ccccc1)c1cccs1 | 7% | ? | ? | ? | -16% | ?
COc1ccccc1-c1cnc(C(O)c2ccccc2)[nH]1 (stereo unspecified) | -7% | i | ? | / | ? | /
Cc1cc(C)c(C#N)c(SCc2ccccc2[N+](=O)[O-])n1 | 7% | i | 23µM* | 1% | 9% | 13%
CCC(=O)N1CCc2cc(S(=O)(=O)CCC(=O)N3CCN(c4ccccc4Cl)CC3)ccc21 | / | i | i | / | / | /
CN(Cc1ccc(F)cc1)C(=O)c1cccc(S(=O)(=O)N2CCN(c3ccccc3)CC2)c1 | -2% | ? | ? | 14% | -16% | 7%
CCc1ccc(NC(=O)CSc2ccc(-c3ccccn3)nn2)cc1 | ? | ? | i | 12% | -28% | 12µM*
CCN(CC)S(=O)(=O)c1ccc2c(c1)nc(CN(C)C(=O)Nc1ccc(C)c(F)c1)n2C | / | i | i | / | / | /
SMILES | HT1080NT lethal | KB-3-1 cytotox | KB-V1 cytotox | SW480 rerep | HT1080 IDH1KD tx | MCF10A rereplic
Cc1ccc(NC(=O)CSc2nnc(CNC(=O)c3ccco3)o2)cc1Cl | 1% | i | i | -9% | 17% | 1%
COc1cc(C(=O)O/N=C2/C=C(C)C(=O)C=C2C)cc(OC)c1OC | 6% | i | i | -5% | 21% | 5%
Cc1ccc2nc(NC(=O)C3CCN(c4ncnc5sc(C)c(C)c45)CC3)sc2c1 | -5% | / | / | 23% | -2% | 23µM*
CN(Cc1cccc(Cl)c1)C(=O)C1CCN(C(=O)Nc2ccccc2)CC1 | 0% | i | i | -4% | -1% | 10%
CC1=CC(C)(C)N2C(=O)C3(SCC(=O)N3c3ccc(F)cc3)c3cc(C)cc1c32 (stereo unspecified) | -16% | ? | 16µM* | 13% | -4% | 8%
O=C(O)C1(C(=O)O)CCC1.[NH2-].[NH2-].[Pt+2] | / | / | / | -1% | / | 0%
CC(C)C[C@@H](CN1CCC[C@@H]1CN1C(=S)NC[C@@H]1Cc1ccccc1)N1C[C@H](Cc2ccc(O)cc2)N(CC2CCCCC2)C1=S | 1% | i | i | / | 1% | /
CN(Cc1cccs1)c1ncnc2ccc(-c3ccc4cnn(C)c4c3)cc12 | / | ? | i | / | / | /
Cn1c(=O)c2cc(S(=O)(=O)NCCC(=O)N3CC=C(c4ccccc4)CC3)ccc2n(C)c1=O | 2% | i | 23µM* | -1% | -8% | -12%
O=C1C(Cl)=C(N2CCC(C(=O)O)CC2)C(=O)c2ccccc21 | ? | i | ? | 0% | ? | ?
Cn1c(=O)c2c(nc(Br)n2CCc2ccccc2)n(C)c1=O | -5% | i | 16µM* | -8% | 1%[9.24 µM] | 12%
COc1ccc(C(=O)c2ccc(Br)cc2)c2ccccc12 | -1% | ? | 18µM* | -2% | 3% | 7.3µM*
CN(C)c1cc(O)c(C(=S)Nc2ccccc2)c(N(C)C)c1 | -16% | ? | 16µM* | 16% | -16% | ?
O=C(N/C(=C/c1ccccc1Cl)C(=O)N1CCOCC1)c1ccccc1 | 3% | i | i | -3% | 0% | 15%
CSc1nnc(C)c(/C=C/Nc2ccc(F)cc2F)n1 | ? | i | ? | 20% | 16µM* | 18µM*

Screening data from PubChem.
